The supplement of paper PMC12645437, “Orthogonal IMiD-Degron Pairs Induce Selective Protein Degradation in Cells” (ACS Chemical Biology, 2025)
In all, about 8,300 sequences were measured (“log2 fold change of degron read counts, EGFP-low vs EGFP+ sorted cells (limma voom), compound-induced degradation”: median about -1.1, highest 2% from about 3.2 on). The full list was thinned out, with the highest values kept by preference.

T1: CRBN, Q96SW2
T1 chain: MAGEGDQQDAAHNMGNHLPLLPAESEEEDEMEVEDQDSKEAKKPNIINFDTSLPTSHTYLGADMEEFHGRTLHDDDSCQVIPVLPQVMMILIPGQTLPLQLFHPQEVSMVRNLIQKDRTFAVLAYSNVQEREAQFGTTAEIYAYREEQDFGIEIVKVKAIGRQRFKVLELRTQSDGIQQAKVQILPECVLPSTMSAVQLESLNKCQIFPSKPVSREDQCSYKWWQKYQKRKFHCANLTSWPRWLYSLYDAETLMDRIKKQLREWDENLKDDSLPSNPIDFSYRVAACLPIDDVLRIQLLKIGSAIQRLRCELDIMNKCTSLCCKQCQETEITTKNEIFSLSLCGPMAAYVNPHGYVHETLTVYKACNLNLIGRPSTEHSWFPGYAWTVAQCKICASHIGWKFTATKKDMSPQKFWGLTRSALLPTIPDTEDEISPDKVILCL


Target: T1, CRBN, Q96SW2
Experiment: log2 fold change of degron read counts, EGFP-low vs EGFP+ sorted cells (limma voom), compound-induced degradation; higher = more compound-induced degradation of the degron-EGFP fusion; degrons are variants of IKZF1/3 zinc finger 2; compound dose not given here
Settings: Jurkat, 18 h
[1] = compound: compound 19 (5-tert-butyl-thalidomide)
[2] = compound: compound 22 (5-morpholino-thalidomide)
[3] = compound: compound 33 (diphenyl IMiD analogue)
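Also: pooled lentiviral library of zinc finger degron-EGFP fusions in mCherry-positive Jurkat cells, FACS-sorted after compound exposure, with degron abundance counted by next-generation sequencing.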

| Sequence | log2 fold change of degron read counts [1] | log2 fold change of degron read counts [2] | log2 fold change of degron read counts [3] | log2 fold change of degron read counts (compound: thalidomide) |
| --- | --- | --- | --- | --- |
| FWCPICGHYFTQKGNLLRHIKL [46F_47W_49P_50I_52G_53H_54Y_55F_67L_, Q9UKT9] | -0.542 | -0.321 | -0.506 | -0.28 |
| FKCNVCGAEFTQKGNLLRHIKL [46F_47K_49N_50V_52G_53A_54E_55F_67L_, Q9UKT9] | -3.18 | -3.1 | -3.12 | -2.1 |
| FHCPICGATFTQKGNLLRHIKL [46F_47H_49P_50I_52G_53A_54T_55F_67L_, Q9UKT9] | 1.64 | 1.89 | 1.62 | 0.481 |
| FMCEVCGAPFTQKGNLLRHIKL [46F_47M_49E_50V_52G_53A_54P_55F_67L_, Q9UKT9] | 2.75 | 3.55 | 3.12 | 2.6 |
| FKCEVCGAPFTQKGNLLRHIKL [46F_47K_49E_50V_52G_53A_54P_55F_67L_, Q9UKT9] | 2.02 | 1.13 | -1.28 | 1.95 |
| FECEVCGAPFTQKGNLLRHIKL [46F_47E_49E_50V_52G_53A_54P_55F_67L_, Q9UKT9] | 1.65 | -1.41 | 0.683 | 1.6 |
| LCCPICGFFCTQKGNLLRHIKL [46L_47C_49P_50I_52G_53F_54F_55C_67L_, Q9UKT9] | 1.09 | 1.75 | 2.77 | 2.39 |
| LWCPICGFFCTQKGNLLRHIKL [46L_47W_49P_50I_52G_53F_54F_55C_67L_, Q9UKT9] | 2.66 | 3.04 | 2.81 | 2.05 |
| LACPICGFFCTQKGNLLRHIKL [46L_47A_49P_50I_52G_53F_54F_55C_67L_, Q9UKT9] | 3.31 | 2.49 | 2.27 | 2.24 |
| LGCPICGFFCTQKGNLLRHIKL [46L_47G_49P_50I_52G_53F_54F_55C_67L_, Q9UKT9] | 3.27 | 2.15 | 2.31 | 1.94 |
| LHCPICGFFCTQKGNLLRHIKL [46L_47H_49P_50I_52G_53F_54F_55C_67L_, Q9UKT9] | 2.35 | 2.51 | 2.79 | 2.23 |
| LSCPICGFFCTQKGNLLRHIKL [46L_47S_49P_50I_52G_53F_54F_55C_67L_, Q9UKT9] | 2.05 | 1.71 | 2.64 | 2.39 |
| FVCNQCGAAFTQKGNLLRHIKL [46F_47V_49N_50Q_52G_53A_54A_55F_67L_, Q9UKT9] | -2.28 | -0.788 | -0.293 | -0.146 |
| FTCNQCGRRFTQKGNLLRHIKL [46F_47T_49N_50Q_52G_53R_54R_55F_67L_, Q9UKT9] | -2.59 | -2.14 | -1.95 | -1.42 |
| FHCPICGRFFTQKGNLLRHIKL [46F_47H_49P_50I_52G_53R_54F_55F_67L_, Q9UKT9] | -0.744 | -1.72 | -0.739 | -1.66 |
| FSCEICGADFTQKGNLLRHIKL [46F_47S_49E_50I_52G_53A_54D_55F_67L_, Q9UKT9] | 0.281 | -0.67 | -0.225 | -0.832 |
| FCCEICGADFTQKGNLLRHIKL [46F_47C_49E_50I_52G_53A_54D_55F_67L_, Q9UKT9] | 0.103 | -0.401 | 0.273 | -0.00478 |
| FCCEQCGAPFTQKGNLLRHIKL [46F_47C_49E_50Q_52G_53A_54P_55F_67L_, Q9UKT9] | -0.706 | -2.38 | -1.75 | -1.28 |

| Sequence | log2 fold change of degron read counts [1] | log2 fold change of degron read counts [2] | log2 fold change of degron read counts [3] | log2 fold change of degron read counts (compound: thalidomide) |
| --- | --- | --- | --- | --- |
| FCCEICGAPFTQKGNLLRHIKL [46F_47C_49E_50I_52G_53A_54P_55F_67L_, Q9UKT9] | 3.63 | 2.99 | 1.57 | 2.05 |
| FSCEICGAPFTQKGNLLRHIKL [46F_47S_49E_50I_52G_53A_54P_55F_67L_, Q9UKT9] | 3.54 | 2.69 | 1.29 | 1.99 |
| FKCEICGAPFTQKGNLLRHIKL [46F_47K_49E_50I_52G_53A_54P_55F_67L_, Q9UKT9] | 2.99 | 1.73 | -0.501 | 2.51 |
| FHCNQCGRVFTQKGNLLRHIKL [46F_47H_49N_50Q_52G_53R_54V_55F_67L_, Q9UKT9] | -1.76 | -2.76 | -1.72 | -1.87 |
| FTCPQCGAAFTQKGNLLRHIKL [46F_47T_49P_50Q_52G_53A_54A_55F_67L_, Q9UKT9] | -0.476 | 0.413 | 1.73 | 0.798 |
| FRCEVCGAMFTQKGNLLRHIKL [46F_47R_49E_50V_52G_53A_54M_55F_67L_, Q9UKT9] | -0.953 | -0.985 | 0.652 | 0.605 |
| FWCDICGAKFTQKGNLLRHIKL [46F_47W_49D_50I_52G_53A_54K_55F_67L_, Q9UKT9] | 3.22 | 3.7 | 0.265 | -0.173 |
| FECDICGAKFTQKGNLLRHIKL [46F_47E_49D_50I_52G_53A_54K_55F_67L_, Q9UKT9] | -0.727 | -2.12 | -2.83 | 0.61 |
| FFCDICGAKFTQKGNLLRHIKL [46F_47F_49D_50I_52G_53A_54K_55F_67L_, Q9UKT9] | 3.35 | 3.15 | 0.231 | -0.76 |
| FQCDICGAKFTQKGNLLRHIKL [46F_47Q_49D_50I_52G_53A_54K_55F_67L_, Q9UKT9] | -0.69 | 2.25 | -0.885 | 3.28 |
| FICDICGAKFTQKGNLLRHIKL [46F_47I_49D_50I_52G_53A_54K_55F_67L_, Q9UKT9] | -1.2 | 1.29 | -0.575 | 0.898 |
| FKCDICGAKFTQKGNLLRHIKL [46F_47K_49D_50I_52G_53A_54K_55F_67L_, Q9UKT9] | -2.45 | -3.31 | -3.09 | -2.29 |
| FYCDICGAKFTQKGNLLRHIKL [46F_47Y_49D_50I_52G_53A_54K_55F_67L_, Q9UKT9] | 3.2 | 3.32 | 0.608 | -0.632 |
| FMCDICGAKFTQKGNLLRHIKL [46F_47M_49D_50I_52G_53A_54K_55F_67L_, Q9UKT9] | -0.74 | -1.21 | -0.567 | -0.432 |
| FLCDICGAKFTQKGNLLRHIKL [46F_47L_49D_50I_52G_53A_54K_55F_67L_, Q9UKT9] | -0.855 | -1.86 | -1.23 | 0.0222 |
| FCCDICGAKFTQKGNLLRHIKL [46F_47C_49D_50I_52G_53A_54K_55F_67L_, Q9UKT9] | 1.97 | 1.65 | -1.18 | 0.858 |
| FNCDICGAKFTQKGNLLRHIKL [46F_47N_49D_50I_52G_53A_54K_55F_67L_, Q9UKT9] | 0.554 | -1.18 | -2.65 | -2.02 |
| FTCDICGAKFTQKGNLLRHIKL [46F_47T_49D_50I_52G_53A_54K_55F_67L_, Q9UKT9] | -0.131 | 0.993 | -1.38 | 0.963 |
